Measured values as given in PubChem BioAssay (Tox21).
Where “and” joins values, the source holds several entries; their conditions need not be identical. Equal entries are not always repeated. Inconclusive results are not listed. Where a call stands in place of a potency, no number is given. A structure can be active in one record and inactive in another. Calls of active or inactive are those of the source. Unless noted, calls follow the shape of the dose curve; as a rule, active = well fitted curve in the direction sought with a large enough effect in the repeat runs; inconclusive = weak or mixed curves; inactive = no such curve, though single readings can be large; an effect the other way counts as inactive or inconclusive.

Legend:
[1] = target: Progesterone receptor (Homo sapiens) (UniProt P06401); test: qHTS assay to identify small molecule agonists of the progesterone receptor (PR) signaling pathway (AID 1346784; calls by dose curve; also: nearly all actives have a fitted effect of over 30% in size)
Procedure, shortened: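 Beta-lactamase reporter read-out: after 16 hr compound treatment at 37C and a further 2 hr at room temperature with LiveBLAzer B/G FRET substrate, fluorescence was measured in PR-UAS-bla HEK 293T cells grown in 2% charcoal-stripped serum.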

[2] = target: Progesterone receptor (Homo sapiens) (UniProt P06401); test: qHTS assay to identify small molecule antagonists of the progesterone receptor (PR) signaling pathway (AID 1346795; active = well fitted inhibition curve with a large enough effect in the signal ratio in the repeat runs, not every such curve was filed as active; the % refers to the signal ratio)
Procedure, shortened: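 Read-out is fluorescence from the LiveBLAzer B/G FRET substrate, cleaved by a UAS-controlled beta-lactamase in PR-UAS-bla HEK293T cells after 16 hr exposure to compound plus 1 nM promegestone (final), followed by 2 hr at room temperature.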

[3] = qHTS assay to identify small molecule antagonists of the progesterone receptor (PR) signaling pathway - cell viability counter screen (AID 1346798);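 also: HEK293T PR-UAS-bla cells stimulated with the agonist R5020; series mostly up to about 92 µM; nearly all actives have a fitted effect of over 50% in size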
Procedure, shortened: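 HEK293T PR-UAS-bla, 2% charcoal-stripped FBS; 4 hr pre-plate; cpd + R5020, 16 h 37C; LiveBLAzer read first; then CellTiter-Glo 30 min RT, luminescence.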

[4] = qHTS assay to identify small molecule agonists of the progesterone receptor (PR) signaling pathway - cell viability counter screen (AID 1346799; calls by dose curve; also: nearly all actives have a fitted effect of over 45% in size)
Procedure, shortened: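 Luminescence from CellTiter-Glo, added after the beta-lactamase FRET read in the same wells, gave cytotoxicity in PR-UAS-bla HEK293T cells treated with compounds for 16 hr at 37C.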

[5] = qHTS assay to identify small molecule antagonists of the TGF-beta/Smad signaling pathway - cell viability counter screen (AID 1346824); also: nearly all actives have a fitted effect of over 50% in size
Procedure, shortened: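 Cytotoxicity counter-screen run in the same wells as the beta-lactamase Smad reporter read: CellTiter-Glo luminescence after 30 min at room temperature. HEK 293T SBE-bla cells had 5 hr compound exposure at 37 C with TGF-beta1 (0.25 ng/mL stock).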

[6] = qHTS assay to identify small molecule agonists of the TGF-beta/Smad signaling pathway - cell viability counter screen (AID 1346829); also: top concentration of the series differs between compounds; nearly all actives have a fitted effect of over 45% in size
Procedure, shortened: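 Same-well cytotoxicity: CellTiter-Glo added after the 2 hr room-temperature beta-lactamase substrate step, luminescence measured 30 min later; cells had 5 hr of compound at 37 C.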

[7] = qHTS assay to identify small molecule agonists of the TGF-beta/Smad signaling pathway (AID 1346859; active = well fitted activation curve with a large enough effect in the signal ratio in the repeat runs, not every such curve was filed as active; the % refers to the signal ratio; also: series mostly up to about 77 µM)
Procedure, shortened: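 SBE-bla HEK 293T, 4,000 cells/well, plated o/n; cpd in DMSO, 5 hr, 37 C/5% CO2; B/G FRET substrate 2 hr RT; ex 405, em 460/530 nm.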

[8] = target: Thyrotropin-releasing hormone receptor (Homo sapiens) (UniProt P34981); test: qHTS assay to identify small molecule antagonists of the thyrotropin-releasing hormone receptor (TRHR) signaling pathway (AID 1346877; active = well fitted inhibition curve with a large enough effect in the repeat runs, not every such curve was filed as active; also: series mostly up to about 51 µM)
Procedure, shortened: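 TRHR-expressing HEK293 cells were seeded, cultured 18 h at 37 °C, then loaded with calcium dye for 2 h. Compounds were pre-incubated 5 min at room temperature before 1 nM TRH (final) was added, and kinetic fluorescence was recorded for 3 min.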

[9] = target: Thyrotropin-releasing hormone receptor (Homo sapiens) (UniProt P34981); test: qHTS assay to identify small molecule agonists of the thyrotropin-releasing hormone receptor (TRHR) signaling pathway (AID 1346891; calls by dose curve; also: series mostly up to about 58 µM)
Procedure, shortened: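 Intracellular calcium rise, read as fluorescence every second for 3 min, served as the agonist signal in dye-loaded HEK293 cells expressing TRHR; each compound ran at 15 concentrations in triplicate.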

[10] = Human pregnane X receptor (PXR) small molecule agonists, qHTS cell viability counter screen (AID 1346977); also: nearly all actives have a fitted effect of over 50% in size
Procedure, shortened: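 PXR-Luc HepG2, 2,000 cells/well, 5% charcoal-stripped FBS; 5hr settle; cpd 24hr, 37C/5% CO2; CellTiter-Fluor at 23hr, read 1hr later (fluorescence).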

[11] = Caspase-3/7 induction in HepG2 cells by small molecules, qHTS assay (AID 1346978); also: nearly all actives have a fitted effect of over 15% in size
Procedure, shortened: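 Caspase-3/7 induction was measured by Caspase-Glo 3/7 luminescence (30 min, room temperature) after a 17 hr compound exposure of wild-type HepG2 cells seeded at 2,000 per well and pre-incubated 5 hr.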

[12] = Caspase-3/7 induction in CHO-K1 cells by small molecules, qHTS cell viability counter screen (AID 1346979); also: nearly all actives have a fitted effect of over 35% in size
Procedure, shortened: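 Cells (CHO-K1, wild type) are plated at 1,500 per well and incubated 5hr. Test compounds in DMSO are then pinned in, followed by 16hr at 37C and 5% CO2. Viability is read by CellTiter-Fluor fluorescence after 1hr.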

[13] = Caspase-3/7 induction in CHO-K1 cells by small molecules, qHTS assay (AID 1346980); also: nearly all actives have a fitted effect of over 15% in size
Procedure, shortened: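 Luminescent Caspase-Glo 3/7 read (30min, room temperature) quantified apoptosis induction. Cells were wild-type CHO-K1, treated with compound for 17hr at 37 C and 5% CO2.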

[14] = Caspase-3/7 induction in HepG2 cells by small molecules, qHTS cell viability counter screen (AID 1346981); also: series mostly up to about 92 µM; nearly all actives have a fitted effect of over 30% in size
Procedure, shortened: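 Wild-type HepG2 cells (2,000/well) were allowed to settle for 5 hr at 37 C, 5% CO2, then dosed with compounds in DMSO by pin transfer. After 16 hr at 37 C, CellTiter-Fluor was added and fluorescence read 1 hr later.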

[15] = target: Nuclear receptor subfamily 1 group I member 2 (Homo sapiens) (UniProt O75469); test: Human pregnane X receptor (PXR) small molecule agonists, qHTS assay (AID 1346982); also: nearly all actives have a fitted effect of over 35% in size; also: potency is read from the fitted curve at half-maximal effect
Procedure, shortened: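 PXR-Luc HepG2 cells (CYP3A4 promoter-driven luciferase) were seeded in medium with 5% charcoal-stripped FBS, left 5 hr at 37 C, then exposed to compounds in DMSO for 24 hr. Luminescence was read after ONE-Glo addition.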

[16] = target: Cytochrome P450 2D6 (Homo sapiens) (UniProt P10635); test: Cytochrome P450 Family 2 Subfamily D Member 6 (CYP2D6) small molecule antagonists: luciferase reporter qHTS assay (AID 1671196); also: nearly all actives have a fitted effect of over 50% in size; also: potency is read from the fitted curve at half-maximal effect
Procedure, shortened: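 CYP2D6 enzyme–substrate mix was held with compound for 10 min at room temperature, then NADPH regeneration solution was added and the reaction ran 1 h at room temperature. Luciferin product was detected by luminescence after 20 min with detection reagent.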

[17] = target: Cytochrome P450 2C19 (Homo sapiens) (UniProt P33261); test: Cytochrome P450 Family 2 Subfamily C Member 19 (CYP2C19) small molecule antagonists: luciferase reporter qHTS assay (AID 1671197); also: nearly all actives have a fitted effect of over 65% in size; also: potency is read from the fitted curve at half-maximal effect
Procedure, shortened: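 Quantitative high-throughput screen of the Tox21 library using CYP2C19 with proluciferin substrate. Reaction: NADPH regeneration, 37C, 1 h, after 10 min compound preincubation at room temperature. Readout: luminescence.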

[18] = target: Cytochrome P450 2C9 (Homo sapiens) (UniProt P11712); test: Cytochrome P450 Family 2 Subfamily C Member 9 (CYP2C9) small molecule antagonists: luciferase reporter qHTS assay (AID 1671198); also: nearly all actives have a fitted effect of over 50% in size; also: potency is read from the fitted curve at half-maximal effect
Procedure, shortened: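 Enzyme-substrate mix preincubated with compound 10 min at room temperature; reaction started with NADPH regeneration solution, 1 h 37C. Luminescent luciferin product read after 20 min detection reagent.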

[19] = target: Nuclear receptor subfamily 1 group I member 2 (Rattus norvegicus) (UniProt Q9R1A7); test: Rat pregnane X receptor (rPXR) activation by small molecules, qHTS assay (AID 1346983); conditions: rPXR luciferase reporter cells, One-Glo luminescence, 24 h; max activation: stronger effect = higher value; also: nearly all actives have a fitted effect of over 20% in size
Procedure, shortened: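 Luminescent readout (One-Glo luciferase, 30 min room temperature) followed 24 hr compound treatment at 37 C of rPXR cells plated 2,000 per well and preincubated 5hr; qHTS format with compounds delivered in DMSO.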

[20] = target: Nuclear receptor subfamily 1 group I member 2 (Homo sapiens) (UniProt O75469); test: Human pregnane X receptor (PXR) activation by small molecules, qHTS assay (AID 1346985); also: nearly all actives have a fitted effect of over 40% in size
Procedure, shortened: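 DPX-2 cells (HepG2 co-transfected with a PXR response element and a CYP3A4-promoter luciferase construct) were seeded at 2,000 per well, rested 5 hr at 37C, then exposed to DMSO-dissolved compounds for 24 hr. Activation was read as luciferase luminescence.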

Chain of Cytochrome P450 2C19 (Homo sapiens) (P33261 whole entry, looked up): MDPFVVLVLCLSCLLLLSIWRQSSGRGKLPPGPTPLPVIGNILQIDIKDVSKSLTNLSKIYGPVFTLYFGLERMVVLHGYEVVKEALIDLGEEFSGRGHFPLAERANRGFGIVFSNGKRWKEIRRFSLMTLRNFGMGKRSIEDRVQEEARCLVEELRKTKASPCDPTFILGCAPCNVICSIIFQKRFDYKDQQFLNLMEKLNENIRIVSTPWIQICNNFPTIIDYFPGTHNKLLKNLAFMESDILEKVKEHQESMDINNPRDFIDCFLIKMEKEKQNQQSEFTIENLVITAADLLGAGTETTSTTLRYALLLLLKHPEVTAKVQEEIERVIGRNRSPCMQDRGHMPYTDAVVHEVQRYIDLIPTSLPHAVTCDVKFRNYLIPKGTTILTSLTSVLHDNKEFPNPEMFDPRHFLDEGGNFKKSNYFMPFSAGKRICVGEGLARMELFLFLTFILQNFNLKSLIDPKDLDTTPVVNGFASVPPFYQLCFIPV
Chain of Nuclear receptor subfamily 1 group I member 2 (Rattus norvegicus) (Q9R1A7 whole entry, looked up): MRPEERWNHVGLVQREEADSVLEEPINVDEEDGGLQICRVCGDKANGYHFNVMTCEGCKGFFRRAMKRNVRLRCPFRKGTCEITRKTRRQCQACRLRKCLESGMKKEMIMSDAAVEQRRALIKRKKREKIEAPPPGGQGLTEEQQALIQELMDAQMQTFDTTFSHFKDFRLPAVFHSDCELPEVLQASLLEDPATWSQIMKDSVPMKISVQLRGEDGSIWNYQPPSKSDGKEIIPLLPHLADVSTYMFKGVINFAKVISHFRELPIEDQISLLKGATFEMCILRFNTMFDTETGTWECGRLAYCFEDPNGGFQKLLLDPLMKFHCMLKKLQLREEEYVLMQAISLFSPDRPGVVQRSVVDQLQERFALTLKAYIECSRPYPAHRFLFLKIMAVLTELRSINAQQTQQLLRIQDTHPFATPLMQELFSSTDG
Chain of Progesterone receptor (Homo sapiens) (P06401 whole entry, looked up): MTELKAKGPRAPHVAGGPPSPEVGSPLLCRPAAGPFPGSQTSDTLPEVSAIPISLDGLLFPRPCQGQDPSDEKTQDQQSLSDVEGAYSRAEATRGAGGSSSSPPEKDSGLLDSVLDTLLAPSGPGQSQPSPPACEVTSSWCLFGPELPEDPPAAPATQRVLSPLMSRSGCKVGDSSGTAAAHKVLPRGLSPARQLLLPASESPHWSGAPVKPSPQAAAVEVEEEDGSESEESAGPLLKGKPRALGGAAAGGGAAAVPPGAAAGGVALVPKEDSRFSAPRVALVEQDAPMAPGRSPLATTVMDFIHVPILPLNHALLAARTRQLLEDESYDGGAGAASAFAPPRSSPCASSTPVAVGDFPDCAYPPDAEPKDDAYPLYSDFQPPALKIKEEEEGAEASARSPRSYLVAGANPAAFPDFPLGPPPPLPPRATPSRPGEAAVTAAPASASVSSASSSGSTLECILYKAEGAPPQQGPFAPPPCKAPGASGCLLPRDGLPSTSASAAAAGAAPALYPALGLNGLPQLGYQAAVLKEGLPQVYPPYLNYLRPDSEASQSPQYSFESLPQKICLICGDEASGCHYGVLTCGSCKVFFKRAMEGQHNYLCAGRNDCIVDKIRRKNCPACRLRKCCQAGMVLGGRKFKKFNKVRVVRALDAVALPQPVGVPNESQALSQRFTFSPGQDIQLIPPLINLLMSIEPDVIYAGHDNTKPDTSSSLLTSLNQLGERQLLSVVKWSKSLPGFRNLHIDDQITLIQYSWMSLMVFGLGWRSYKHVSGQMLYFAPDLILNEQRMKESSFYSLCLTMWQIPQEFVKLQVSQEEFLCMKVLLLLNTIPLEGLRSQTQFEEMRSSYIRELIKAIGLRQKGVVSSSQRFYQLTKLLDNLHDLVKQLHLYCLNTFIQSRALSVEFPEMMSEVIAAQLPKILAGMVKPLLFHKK
Chain of Cytochrome P450 2C9 (Homo sapiens) (P11712 whole entry, looked up): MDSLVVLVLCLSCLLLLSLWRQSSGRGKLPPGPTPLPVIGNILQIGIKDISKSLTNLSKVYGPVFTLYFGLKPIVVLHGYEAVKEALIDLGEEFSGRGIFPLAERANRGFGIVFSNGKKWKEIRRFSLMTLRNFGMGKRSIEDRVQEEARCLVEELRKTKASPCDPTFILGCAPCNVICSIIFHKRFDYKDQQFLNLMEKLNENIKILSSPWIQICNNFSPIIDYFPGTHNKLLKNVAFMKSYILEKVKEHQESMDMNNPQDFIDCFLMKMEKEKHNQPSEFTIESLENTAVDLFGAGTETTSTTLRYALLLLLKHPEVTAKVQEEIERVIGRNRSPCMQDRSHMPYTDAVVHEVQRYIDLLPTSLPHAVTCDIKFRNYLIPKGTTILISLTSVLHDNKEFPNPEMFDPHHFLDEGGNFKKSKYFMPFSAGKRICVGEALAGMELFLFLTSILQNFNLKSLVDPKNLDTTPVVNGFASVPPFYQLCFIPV
Chain of Cytochrome P450 2D6 (Homo sapiens) (P10635 whole entry, looked up): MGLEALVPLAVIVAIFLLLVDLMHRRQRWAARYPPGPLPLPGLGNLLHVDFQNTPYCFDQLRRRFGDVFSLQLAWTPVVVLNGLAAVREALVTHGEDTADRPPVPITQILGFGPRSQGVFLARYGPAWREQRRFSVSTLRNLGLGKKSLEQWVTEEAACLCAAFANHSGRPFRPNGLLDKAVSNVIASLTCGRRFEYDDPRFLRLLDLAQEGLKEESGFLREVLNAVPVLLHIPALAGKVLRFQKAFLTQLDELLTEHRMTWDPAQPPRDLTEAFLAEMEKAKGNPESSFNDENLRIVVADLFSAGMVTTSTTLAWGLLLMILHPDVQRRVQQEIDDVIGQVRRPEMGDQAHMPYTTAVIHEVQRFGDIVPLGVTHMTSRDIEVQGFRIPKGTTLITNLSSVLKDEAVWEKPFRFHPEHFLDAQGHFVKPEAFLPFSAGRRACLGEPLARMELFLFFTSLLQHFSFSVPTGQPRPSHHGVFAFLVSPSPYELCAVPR
Chain of Thyrotropin-releasing hormone receptor (Homo sapiens) (P34981 whole entry, looked up): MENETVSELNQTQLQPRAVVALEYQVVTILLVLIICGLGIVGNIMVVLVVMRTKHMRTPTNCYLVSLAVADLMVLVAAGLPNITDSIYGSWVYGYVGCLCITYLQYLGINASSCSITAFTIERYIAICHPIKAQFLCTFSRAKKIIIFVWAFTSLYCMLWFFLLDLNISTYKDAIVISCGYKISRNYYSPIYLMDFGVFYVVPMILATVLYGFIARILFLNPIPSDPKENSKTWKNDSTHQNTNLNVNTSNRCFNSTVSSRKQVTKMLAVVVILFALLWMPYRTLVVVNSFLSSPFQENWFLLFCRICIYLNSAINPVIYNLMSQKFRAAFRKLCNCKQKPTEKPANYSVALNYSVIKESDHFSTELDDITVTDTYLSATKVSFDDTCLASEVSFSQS
Chain of Nuclear receptor subfamily 1 group I member 2 (Homo sapiens) (O75469 whole entry, looked up): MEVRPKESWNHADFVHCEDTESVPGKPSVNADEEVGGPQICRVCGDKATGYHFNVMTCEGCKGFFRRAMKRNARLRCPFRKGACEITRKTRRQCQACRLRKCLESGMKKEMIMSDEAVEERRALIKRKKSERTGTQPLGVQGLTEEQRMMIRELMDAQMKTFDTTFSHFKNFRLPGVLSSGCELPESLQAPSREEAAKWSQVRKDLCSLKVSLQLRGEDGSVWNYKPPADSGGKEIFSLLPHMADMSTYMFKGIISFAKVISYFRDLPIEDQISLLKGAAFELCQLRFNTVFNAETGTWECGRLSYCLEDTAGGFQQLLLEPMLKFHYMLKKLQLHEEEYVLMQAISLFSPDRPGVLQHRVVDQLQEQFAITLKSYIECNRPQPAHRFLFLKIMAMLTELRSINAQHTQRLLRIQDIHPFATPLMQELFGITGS

| SMILES | Potency [1] | Potency [2] | Potency [3] | Potency [4] | Potency [5] | Potency [6] | outcome [7] | outcome [8] | Potency [9] | Potency [10] | Potency [11] | Potency [12] | outcome [13] | Potency [14] | Potency [15] | Potency [16] | Potency [17] | Potency [18] | max activation [19] | Potency [20] |
| --- | --- | --- | --- | --- | --- | --- | --- | --- | --- | --- | --- | --- | --- | --- | --- | --- | --- | --- | --- | --- |
| CC(=O)c1ccc(S(=O)(=O)NC(=O)NC2CCCCC2)cc1 | inactive | inactive | inactive | inactive | inactive | inactive | inactive | inactive | inactive | inactive | inactive | inactive | inactive | inactive | inactive | 31.6 µM (active) and inactive | inactive | 31.6 µM (active) and 31.7 µM (active) and 17.4 µM (active) |  |  |
| COc1ccccc1O | inactive | inactive | inactive | inactive | inactive | inactive | inactive | inactive | inactive | inactive | inactive | inactive | inactive | inactive | inactive | inactive | inactive | inactive | -3.23% (inactive) | inactive |
| O=C(O)CCCCC1CCSS1 (centres undefined) | inactive | inactive | inactive | inactive | inactive | inactive | inactive | inactive | inactive | inactive | inactive | inactive | inactive | inactive | inactive | inactive | 49.6 µM (active) and inactive | inactive |  |  |
| Cc1c(N(C)CS(=O)(=O)O)c(=O)n(-c2ccccc2)n1C | inactive | inactive | inactive | inactive | inactive | inactive | inactive | inactive | inactive | inactive | inactive | inactive | inactive | inactive | inactive | inactive |  |  | -2.23% (inactive) | inactive |
| CCc1cc(C(N)=S)ccn1 | inactive | inactive | inactive | inactive | inactive | inactive | inactive | inactive | inactive | inactive | inactive | inactive | inactive | inactive |  |  |  |  |  |  |
| COc1cc(C=O)ccc1O | inactive | inactive | inactive | inactive | inactive | inactive | inactive | inactive | inactive | inactive | inactive | inactive | inactive | inactive | inactive | inactive | inactive | inactive |  |  |
| c1ccc2[nH]c(-c3cscn3)nc2c1 | inactive | inactive | inactive | inactive | inactive | inactive | inactive | inactive | inactive | inactive | inactive | inactive | inactive | inactive | 30.8 µM (active) and 770 nM (active) and 6.68 µM (active) | 39.9 µM (active) and 38.9 µM (active) | 35.8 µM (active) and 71 µM (active) and 34.7 µM (active) | inactive |  |  |
| C/C=C/c1ccc(O)c(OC)c1 | inactive | inactive | inactive | inactive | inactive | inactive | inactive | inactive | inactive | inactive | inactive | inactive | inactive | inactive | inactive | inactive | 7.96 µM (active) and 39.9 µM (active) and 8.71 µM (active) | 2.83 µM (active) and 20 µM (active) and 13.8 µM (active) | 6.95% (inactive) | inactive |
| N[C@@H](Cc1c[nH]c2ccccc12)C(=O)O | inactive | inactive | inactive | inactive | inactive | inactive | inactive | inactive | inactive | inactive | inactive | inactive | inactive | inactive | inactive | 35.6 µM (active) and inactive | 31.8 µM (active) and inactive | 71.1 µM (active) |  |  |
| OCCCc1ccccc1 | inactive | inactive | inactive | inactive | inactive | inactive | inactive | inactive | inactive | inactive | inactive | inactive | inactive | inactive | inactive | inactive | 31.7 µM (active) and inactive | inactive |  |  |
| CC(C)CC(C)CC(O)CC(C)C (centres undefined) | inactive | inactive | inactive | inactive | inactive | inactive | inactive | inactive | inactive | inactive | inactive | inactive | inactive | inactive | inactive | inactive | inactive | inactive |  |  |
| CN(C)C=O | inactive | inactive | inactive | inactive | inactive | inactive | inactive | inactive | inactive | inactive | inactive | inactive | inactive | inactive | inactive | inactive | inactive | inactive |  |  |
| CN(C)Cc1cc(CN(C)C)c(O)c(CN(C)C)c1 | inactive | inactive | inactive | inactive | inactive | inactive | inactive | inactive | inactive | inactive | inactive | inactive | inactive | inactive | inactive | 79.6 µM (active) and inactive | inactive | inactive |  |  |
